This excerpt belongs to a sample that is enriched for hits.
STK33 kin inh – human STK33 kinase inhibition; ADP-Glo luminescence, MBP substrate; inhibition, % at 12.5 µM; actives 0.44% (n = 27,000); in the data active means inhibition above about 20%
ID4 binder – binds human ID4 protein on microarray; P47928; small molecule microarray, Flag-ID4 binding, fluorescence F/B; calls only; actives 1.2% (n = 31,000); AID 624137; call rule not given here;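 further: a binder raises fluorescence above local background on the spot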
Calls only; - = inactive; . = not tested or not shown; + = active, no number.

SMILES | STK33 kin inh | ID4 binder
O=C(CC(C(=O)O)N1CCCCC1)Nc1cccc2ccccc12 (centres undefined) | - | -
O=S(=O)(N[C@@H]1CCCN(Cc2ccc(OCCO)cc2)C1)c1cccc2cccnc12 | - | +
Cc1cc(S(=O)(=O)NCC(=O)O)ccc1Cl | - | -
C[C@@H]1CN([C@H](C)CO)C(=O)c2cc(-c3cccnc3)cnc2O[C@H]1CN(C)C | . | -
CC1=CC(C)(C)Nc2ccc(OC(=O)CN3C(=O)c4cccc([N+](=O)[O-])c4C3=O)cc21 | - | -
Cc1cc(Br)c(NC(=O)CSc2nnc(-c3ccccc3)o2)cc1C | - | -
